Bioassay records: PubChem, several laboratories
CRFR2-BP antag: CRF-BP/CRF-R2 complex antagonism | HEK293 CRF-R2/CRF-BP, CRF-induced calcium fluorescence | AID 588475 | inhibition, % at 11.8 µM | 350,000 compounds, 0.59% hits;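 active = inhibition of the ligand-induced calcium signal above about 50% at the single tested concentration, limit read from the data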
CRFR2-BP ag: CRF-BP/CRF-R2 complex agonism; activation, % at 13.2 µM; 350,000 compounds, 0.46% hits; HEK293 CRF-R2/CRF-BP, calcium dye fluorescence (FLIPR); percent of saturating CRF peptide response; AID 588473;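 active = activation of at least 50%, plus an integration ratio under a set limit after plate pattern correction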
IDE cell activ: activators of human insulin-degrading enzyme in cells; 340,000 compounds, 0.073% hits; activation, % at 5.96 µM; HEK cells, FAbeta-B cleavage, fluorescence polarization; 0% vehicle, 100% cell-free pure enzyme wells; AID 493087;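 active = activation above the mean of all tested compounds plus 3 SD, set per screening campaign, cut at about 17% in these data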
Target sequence (P14735 whole entry, looked up): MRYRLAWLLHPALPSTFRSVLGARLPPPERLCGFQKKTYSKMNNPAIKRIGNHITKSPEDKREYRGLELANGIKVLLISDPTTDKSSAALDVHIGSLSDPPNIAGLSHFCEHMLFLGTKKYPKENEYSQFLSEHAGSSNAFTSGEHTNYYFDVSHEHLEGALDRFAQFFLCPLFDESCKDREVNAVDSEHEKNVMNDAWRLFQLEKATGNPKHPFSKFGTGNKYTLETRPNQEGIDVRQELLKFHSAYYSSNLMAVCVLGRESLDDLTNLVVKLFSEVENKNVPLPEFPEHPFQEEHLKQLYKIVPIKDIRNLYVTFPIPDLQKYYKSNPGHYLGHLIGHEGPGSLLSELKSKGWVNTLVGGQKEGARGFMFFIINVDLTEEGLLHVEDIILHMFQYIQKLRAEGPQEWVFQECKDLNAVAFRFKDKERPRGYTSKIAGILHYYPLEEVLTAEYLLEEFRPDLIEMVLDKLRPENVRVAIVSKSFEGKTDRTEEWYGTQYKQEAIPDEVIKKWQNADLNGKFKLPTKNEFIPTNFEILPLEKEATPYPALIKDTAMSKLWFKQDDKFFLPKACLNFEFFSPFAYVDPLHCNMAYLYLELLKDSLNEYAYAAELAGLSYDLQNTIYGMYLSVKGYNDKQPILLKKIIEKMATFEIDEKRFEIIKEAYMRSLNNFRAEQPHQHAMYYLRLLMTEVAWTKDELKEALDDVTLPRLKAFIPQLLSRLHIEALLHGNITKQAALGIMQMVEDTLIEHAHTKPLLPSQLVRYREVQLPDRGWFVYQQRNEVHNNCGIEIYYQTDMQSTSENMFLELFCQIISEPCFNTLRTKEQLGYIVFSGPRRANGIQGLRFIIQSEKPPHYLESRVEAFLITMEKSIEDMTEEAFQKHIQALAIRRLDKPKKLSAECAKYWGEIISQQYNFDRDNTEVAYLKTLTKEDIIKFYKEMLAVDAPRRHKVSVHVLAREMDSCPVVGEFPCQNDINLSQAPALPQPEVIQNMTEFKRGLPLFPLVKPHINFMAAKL
RTF Ca sens inh: cardiac RTF calcium desensitization; P19429+P45379; IANBD-labeled cardiac RTF, Ca2+ fluorescence; inhibition, % at 7.15 µM; 340,000 compounds, 0.12% hits; AID 493244;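 active = inhibition above the mean inhibition of all tested compounds plus 3 SD, cut at about 17% in these data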;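 note: assay run at fixed EC70 calcium of 1.6 mM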
RTF Ca sens act: increases calcium sensitivity of human cardiac regulated thin filaments | IANBD-labeled TnC RTF fluorescence at EC20 calcium; 0% EC20 calcium, 100% full calcium | activation, % at 7.2 µM | AID 493008 | P19429+P45379 | 340,000 compounds, 0.24% hits;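 active = activation above the mean over all tested compounds plus 3 SD, cut at about 30% in these data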;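 note: rise in fluorescence read as greater calcium sensitivity of cardiac thin filaments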
IDE inh: inhibits human insulin-degrading enzyme in HEK cells; P14735; FAbetaB cleavage, fluorescence polarization; inhibition, % at 5.59 µM; 320,000 compounds, 0.41% hits; AID 434962;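 active = percent inhibition above the average of all tested compounds plus 3 SD, set per screening campaign, cut at about 16% in these data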;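 note: IDE supplied by intact live HEK cells; FP after avidin binding of uncleaved biotin substrate so inhibition keeps polarization high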
Each line names hits and unclear results; the compound was inactive in the other large screens. In the library only some 1.5% were active in any assay of this set; here they are far more common.

O=C(Cn1cccc1C(=O)c1ccccc1)NCc1ccc(F)cc1	none
Cc1ccc(CN2CCSc3ccc(C(=O)N4CCN(c5ncccn5)CC4)cc32)cc1	CRFR2-BP antag 62
C=CCNC(=S)Nc1cccc2[nH]ncc12	none
C=CCN1C(=O)c2ccccc2Sc2ccc(C(=O)NCC(OC)OC)cc21	none
COc1ccc(C2C(C#N)=C(N)Oc3cc(O)ccc32)cc1C (stereo unspecified)	CRFR2-BP ag 55
O=C(COC(=O)c1ccc(Cl)c(S(=O)(=O)NCc2ccccc2)c1)NCC1CCCO1 (stereo unspecified)	none
O=C(/C=C/c1ccccc1)C1=C(O)C(=O)N(CCO)C1c1ccc2c(c1)OCO2 (stereo unspecified)	none
CCOCCCn1c(SCC(=O)Nc2ccccc2)nc2ccccc2c1=O	none
O=C(c1cc([N+](=O)[O-])ccc1N1CCOCC1)N1CCN(c2ccc([N+](=O)[O-])cc2)CC1	IDE cell activ 30
COC(=O)c1ccc2c(c1)C(C)(C)C(/C=C/c1ccccc1O)=[N+]2C	CRFR2-BP ag 53
O=C(O)c1cnn(-c2nc(-c3cccc(F)c3)cs2)c1C(F)(F)F	none
COc1cc(CCCN2C(N)=NC[C@@H]2Cc2ccccc2)cc(OC)c1OC	none
CC(C)CN(CC(C)C)C(=S)NC1CCCCC1	CRFR2-BP antag 55
Cc1ccccc1C(=O)NCC(=O)OC1CCCCC1=O (stereo unspecified)	CRFR2-BP antag 68
COC(=O)c1c(NC(=O)CC2Nc3ccccc3NC2=O)sc(C)c1C (stereo unspecified)	CRFR2-BP antag 53
O=c1c2cc([N+](=O)[O-])ccc2nc(CN2CCN(c3ccccn3)CC2)n1-c1ccccc1F	none
CCC1(c2ccccc2)NC(=O)N(Cc2ccc(C(=O)OC)cc2)C1=O (stereo unspecified)	none
O=C(NCc1cc(C(F)(F)F)ccc1Cl)c1cccc2c1C(=O)c1ccc(N3CCC(N4CCCCC4)CC3)cc1S2(=O)=O	none (no result: IDE cell activ, RTF Ca sens inh, RTF Ca sens act, IDE inh)
CCOc1ccc(/C=C2\SC(=S)N(NS(=O)(=O)c3ccccc3)C2=O)cc1OC	none
CCOCc1nnc(NC(=O)C2CC(=O)N(C3CCCC3)C2)s1 (stereo unspecified)	none
CC(=O)c1ccn(S(=O)(=O)c2ccccc2)c1	none
O=c1oc2c(CN3CCCCC3)c(O)ccc2cc1-c1nc2ccccc2[nH]1	CRFR2-BP ag 97 (no result: IDE inh)
COc1ccccc1-c1c(C)nn2c(N3CCN(c4ccccc4OC)CC3)cc(C)nc12	CRFR2-BP antag 68
O=C(O)C(c1ccccc1)N1C(=O)/C(=C\c2ccc(-c3ccc(Br)cc3)o2)SC1=S (stereo unspecified)	CRFR2-BP ag 85, RTF Ca sens act 63 (no result: IDE inh)
COc1cc2c3nnc(-c4ccccc4)c-3cn(Cc3ccc(F)cc3)c2cc1OC	none
COc1ccc(C)cc1N(CC(=O)N1CCCCCC1)S(=O)(=O)c1ccccc1	none
COc1cc2c(cc1OC)CN(C(=O)CN1CCN(S(=O)(=O)c3ccc(C)c(C)c3)CC1)CC2	none
O=C(O)c1cn(-c2ccc(F)cc2)c2cc(N3CCNCC3)c(F)cc2c1=O	none (no result: IDE inh)
COc1ccc2c(c1)-c1nc(/N=C/c3ccc(O)cc3)sc1CC2	CRFR2-BP antag 90.6
CC(OC(=O)c1ccc(-c2ccc(O)cc2)cc1)C(=O)NC1CCCCC1C (stereo unspecified)	CRFR2-BP antag 60
N#C/C(=N\Nc1cccc([N+](=O)[O-])c1)C(=O)c1ccc(Br)cc1	CRFR2-BP antag 52
O=C(CN1CCN(Cc2ccccc2Cl)C1=O)NCc1ccccn1	none
N#C/C(=N\Nc1ccc([N+](=O)[O-])cc1)C(N)=S	CRFR2-BP antag 57
O=C(c1cc([N+](=O)[O-])ccc1N1CCOCC1)N1CCCCC1	none
CC(=O)C1=C(c2cccc([N+](=O)[O-])c2)N(C(C)=O)n2c(C)nnc2S1	CRFR2-BP antag 54
COc1ccc(CNc2ncnc3c2[nH]c2ccccc23)cc1	IDE inh 60.5 (no result: IDE cell activ, RTF Ca sens inh, RTF Ca sens act)
COc1ccccc1NS(=O)(=O)c1ccc(N/N=C/c2c(C)nn(-c3ccccc3)c2N2CCCC2)c([N+](=O)[O-])c1	CRFR2-BP antag 56
C[N+]1=C(/C=C/Nc2ccccc2Cl)C(C)(C)c2ccccc21	none
COc1cc2ccccc2cc1C(=O)N(CCN(C)C)c1nc2c(OC)ccc(OC)c2s1	CRFR2-BP antag 72.2
